Test results taken from ChEMBL document CHEMBL4513216, “Probing the Open Global Health Chemical Diversity Library for Multistage-Active Starting Points for Next-Generation Antimalarials” (ACS Infect Dis, 2020).
The campaign covered roughly 68,000 compounds. About 2,700 (4%) showed an effect of 50% or more. The sample holds strong results, similar compounds and a random draw of the others, so the mix is not that of the screen.

Each compound was assayed on Plasmodium berghei (assay: Screen against P. berghei liver stage (PbLuc), transformed with Luciferase, at 2uM). Settings: tested at 2 uM.
Type: functional, HepG2

Structure (SMILES) | INHIBITION [%]
COc1cccc(-c2cccc(CN3C[C@H]4CC[C@@H](C3)N(C)C4=O)c2)c1 | 56.49
COCCCNC(=O)CN(C)C(C)c1nc(C(C)C)no1 (stereo unspecified) | 60.79
COc1cc(CNCc2ccnc(N3CCCC3)c2)cc(OC)c1 | -2.71
CC1CN(c2ncnc3sccc23)CCN1c1nccs1 (stereo unspecified) | 38.01
CN1CC(=O)N(c2cccc(F)c2)CC12CCN(CCO)C2 (stereo unspecified) | -15.88
CC(C(=O)N1CCC(Nc2cccnn2)CC1)n1ccnc1 (stereo unspecified) | -12.48
COCCc1noc(-c2ccc(=O)[nH]c2)n1 | -18.6
Cn1nc(C2CCNCC2)c2c(C(=O)NC3CC3)cc(C3CC3)nc21 | 40.28
Cc1cc(C2CCC2)nc(N2CC(n3cccn3)C2)n1 | 52.6
CN(Cc1ccc(F)cc1F)Cc1cc2c(cc1Br)OCCO2 | 45.66
O=C(NCc1ccccn1)[C@]12COC[C@H]1CN(Cc1ccsc1)C2 | 42.62
c1cc(CN2Cc3nccn3CC(Cn3cncn3)C2)ccn1 (stereo unspecified) | -6.68
CN(C)Cc1cccc(C(=O)N2CCCC(n3cncn3)C2)c1 (stereo unspecified) | 21.39
Cc1nc(CNCC2CCCN2c2cccnn2)no1 (stereo unspecified) | -12.31
O=C(C1CCCCC1)N1CCC2(CC1)CNCc1ccccc12 | 31.27
COCCNc1nc(NCCc2ccccc2)nc2nccnc12 | -20.55
OC(CN1CCN(Cc2cccnc2)CC1)c1cccs1 (stereo unspecified) | -11.22
CN(Cc1ccco1)Cc1cncc2c1CCN(S(C)(=O)=O)C2 | 51.94
CN(C)C(=O)NC1COC2(CCN(Cc3ccc(Cl)c(F)c3)CC2)C1 (stereo unspecified) | -8.04
N#Cc1cnc2cc(F)cc(F)c2c1NC1CCN(CC(N)=O)CC1 | -22.63
O=C(c1ccc(-n2cnnn2)cc1)N1CCCC(n2ccnc2)C1 (stereo unspecified) | 43.79
COCCNc1ncc(-c2cccc(OC)c2)c(-c2nccn2C)n1 | 54.87
Clc1ccc(-c2nnc([C@H]3CCN(C4CCCCC4)C3)o2)cc1 | -57.27
Cc1nnc(SCC(=O)NCc2ccc3c(c2)CCC(=O)N3)n1C | 26.03
O=C(CCc1nc(Cl)n[nH]1)N1CCC2(CCCN(CC3CCC3)C2=O)C1 (stereo unspecified) | 57.34
Fc1cccc(C2(CNC3CCOC4(CCOCC4)C3)CCOCC2)c1 (stereo unspecified) | -8.87

Structure (SMILES) | INHIBITION [%]
COCCNC(=O)c1cnc(N(C)C)nc1C | 12.85
Cc1ccc(OCC2CCCN(C(=O)CN3CCOCC3)C2)cc1 (stereo unspecified) | 38.67
CCc1nc(CN2CCCN(C(=O)c3cc(C)on3)CC2)cs1 | -24.11
CCCNC(=O)c1cc2c(c3ccccc3n2C)n1C(=O)N(C)C | -15.3
COc1ccccc1OCCNCc1c(C(C)C)nn(C)c1N(C)C | 7.64
COCCC(=O)N[C@H]1CC[C@H](Nc2nccc(-c3ccncc3)n2)C1 | 24.51
CC(=O)c1ccc(S(=O)(=O)NCc2cccnc2N(C)C)cc1 | 4.18
CN(Cc1ccc(Cl)cc1)S(=O)(=O)N(C)Cc1cnn(C)c1 | -2.86
Fc1cnc(N2CCOC3(CCN(Cc4ccsc4)CC3)C2)nc1 | -35.12
O=C(O)CCC(=O)N1CCN(CC2CC2)c2ncccc2C1 | 18.6
CN(C)Cc1cnc2n1CCN(C(=O)Cc1ccsc1)CC2 | 37.51
N[C@H]1CN(C(=O)Cc2ccc(Cl)c(Cl)c2)C[C@@H]1C1CC1 | 4.72
F[C@@H]1CN(CC2CC2)C[C@@H]1OCc1nc2cnccc2[nH]1 | 25.94
CCO[C@@H]1CCN(C(=O)c2ccc[nH]2)[C@@H]1Cc1cnn(C)c1 | 5.28
CC(C)[C@H]1CN(CCCO)C[C@@H]1NC(=O)CCS(C)(=O)=O | 25.9
N#Cc1ccc(CN2CCN(Cc3ccncc3Cl)CC2=O)cc1 | 26.27
Cc1nc2sccn2c1C(=O)N1CCc2[nH]cnc2C1 | -13.03
CNC(=O)c1cccc(C2CNCCN2C(=O)c2ccn(C)n2)c1 (stereo unspecified) | 24.56
CN1CCOC(C(=O)N(C)c2ccc3c(c2)CCO3)C1 (stereo unspecified) | -30.56
Cc1ccc(NC2CCN(C(=O)c3nccc4ccccc34)CC2)nn1 | -27.5
Cc1cnc(N2CCc3cc(C(=O)O)c(N(C)C)nc3CC2)nc1 | -1.81
O=C(NCc1cccs1)[C@H]1CC[C@@H]2[C@@H](CCN2c2ncccn2)O1 | -23.39
CC(C)c1cc(C(=O)N2CCC3(CCc4ccccc4C(=O)N3)C2)on1 (stereo unspecified) | 9.9
COc1ccc(CN2CCC3(CC2)CCN(c2cnn(C)c2)C3=O)cc1 | 65.32
CCc1cc(C(=O)N2Cc3ccccc3OC3(CCOCC3)C2)on1 | 14.05
CNS(=O)(=O)c1ccc(CNC(=O)NCC2CCCO2)cc1 (stereo unspecified) | 39.32

Structure (SMILES) | INHIBITION [%]
Cc1ccc(-n2nnc(C(=O)NC(C)C)c2C2CC2)cc1 | 82.5
Cc1noc(CCCC(=O)NC(C)c2ccc(Cl)s2)n1 (stereo unspecified) | 15.4
Cc1cn2c(n1)CCC(NC(=O)CCOc1cccc(F)c1)C2 (stereo unspecified) | -34.22
COc1cccc(C(=O)N2CCN(C(=O)CCn3ccnc3)CC2)c1 | -14.71
CC(C)c1nn(C)c(N(C)C)c1CNCC(O)c1ccccc1F (stereo unspecified) | 78.51
COCCC1(CNC(=O)Nc2ccnc(C)c2)CCCC1 | -37.69
Cc1ncsc1CN1Cc2cnn(C)c2C(COCC2CC2)C1 (stereo unspecified) | 50.17
COCCC1(CNC(=O)NCC2CCC2)CCC1 | 29.43
CCC(CC)C(=O)N1CCOC2(CNC2)C1 | 58.95
CNC(=O)[C@H]1C[C@H]2CN(C(=O)Nc3ccc(F)cc3)C[C@@H]1O2 | 56.15
CC(C)NC(=O)N1CCC2(CCC(=O)N2CCN(C)C)CC1 | 16.12
NC(=O)c1cc2c(nc1Oc1ccc(CN3CCCC3)cc1F)CCC2 | 12.21
Cc1ccc(NS(=O)(=O)c2cc3c(c(C(=O)O)c2)OCCO3)cc1C | -19.1
Cc1ncc(CNC(=O)N(C)C2CCN(c3ccccc3)C2=O)s1 (stereo unspecified) | -16.12
Cc1cnc(CN(Cc2ccc(C#N)cc2F)C2CCN(C)C2)o1 (stereo unspecified) | 60.84
CCOc1ncccc1CNC(=O)c1cc(C)on1 | 22.75
Fc1ccc(-c2nnc(CN3CCOC(Cn4cncn4)C3)o2)cc1 (stereo unspecified) | -77.99
CN(Cc1ccc(F)cc1F)CC(C)(CO)CO | 38.67
O=C(NCC1CC1)[C@H]1C[C@H]2OCC[C@H]2N(Cc2ccsc2)C1 | -12.09
COCCN1C(=O)[C@@H]2CC[C@H]1CN(C(=O)COc1ccc(F)c(Cl)c1)C2 | 38.83
COc1ccc(C2CCCN2S(=O)(=O)c2cc(F)ccc2F)cc1 (stereo unspecified) | 7.24
CN1C[C@@H](N)C[C@H]1C(=O)N1CCC(Cc2ccc(F)cc2)CC1 | 29.87
Fc1cccnc1O[C@H]1CN(Cc2ccoc2)[C@@H]2CCCO[C@H]12 | -0.18
Cc1cc(CN2CCC(CNC(=O)c3ccc(C#N)cc3)C2)[nH]n1 (stereo unspecified) | 39.57
Cc1ccc(CNC(C)c2ccc3[nH]c(=O)[nH]c3c2)s1 (stereo unspecified) | 74.87
Cc1noc(C(C)C)c1C(=O)NCc1ccc2c(c1)OCCO2 | 56.02

Structure (SMILES) | INHIBITION [%]
CS(=O)(=O)N1CCCC12CCCN(C(=O)c1ccno1)C2 (stereo unspecified) | 7.3
Cc1cc(C)n(C2CCCN(C(=O)CCNc3ncccn3)C2)n1 (stereo unspecified) | 70.27
CN(C)CCN1C2(CCN(Cc3nccs3)C2)c2ccccc2S1(=O)=O (stereo unspecified) | 31.25
CC(C)Nc1nc2c(c(N(C)C)n1)CCN(Cc1nccn1C)CC2 | 28.11
O=C(O)c1c(NC2CCC2)ncc2c1CCN(C1CCOC1)C2 (stereo unspecified) | 45.12
CC(=O)N[C@@H]1CN(C(=O)c2cc(C)oc2C)C[C@H]1c1ccc(C)o1 | -29.82
CC(C)=CCN1C[C@@H]2CC[C@H]1CN(C(=O)c1ccc3c(c1)OCO3)C2 | 34.98
C/C(NC(=O)c1ccccn1)=C1\C(=O)C[C@@H]2[C@H]1C2(C)C | 52.74
O=C(c1cccc(-n2cccn2)c1)N1CCOC(CCO)C1 (stereo unspecified) | 62.51
CCN(CC)C(CNC(=O)c1cccnc1-n1cncn1)c1ccsc1 (stereo unspecified) | 28.81
Cc1noc([C@H]2C[C@@H]3CCN(C(=O)N(C)C)C[C@H]3O2)n1 | -7.58
COC1CN(C(=O)NC2CCCC2)CCC(=O)N(C)c2ccccc21 (stereo unspecified) | 15.96
CC1=N[C@@]2(CC[C@@H]3CN(Cc4ccc(C)cc4)C[C@@H]32)C(=O)N1CC1CC1 | 41.38
Cc1cc(C)c(C(=O)N2CCCC(O)(CN3CCCC3)C2)cc1C (stereo unspecified) | 79.79
O=C(Nc1ccccn1)NC(CCCO)c1ccccc1 (stereo unspecified) | -67.62
CC(C(=O)Nc1nccs1)N1CCc2nn(C)c(=O)cc2C1 (stereo unspecified) | 16.82
O=C(N1CCCC1)N1C[C@@H]2CCNC[C@@H]21 | 32.05
COCC1Cn2nnc(-c3cnn(C)c3)c2CN1Cc1ccc(C)s1 (stereo unspecified) | 52.77
CC=C(C)C(=O)NS(=O)(=O)c1ccc(C(F)(F)F)cn1 | -31.15
Cc1nc(CN(C)C2CCN(CCc3cnn(C)c3)C2)no1 (stereo unspecified) | 31.7
CCN(Cc1cccc2c1OCO2)C(=O)NCc1ccccn1 | -5.39
O=C(O)c1nnn(-c2ccccc2F)c1-c1ccncc1 | 37.61
Cc1cn[nH]c1C1COCCN1C(=O)c1ccc2c(c1)CCCC2 (stereo unspecified) | 72.17
